TGFb SMAD3 inh – TGF-b pathway inhibition. HepG2 CAGA-GFP TGF-b/SMAD3 reporter, GFP fluorescence, 18 h; TGF-beta stimulated, 500 pg/mL final. Potency, µM (doses to about 46.1 µM), for inactives: at the top dose activity, negative = inhibition, hits mostly inhibitors. 1.2% of 410,000 active; note: potency is the fitted concentration of half-maximal effect; % is set by controls: 0 for no effect and ±100 for the full control effect; nearly all actives have a fitted effect of over 65% in size
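HEPG2 CAGA-GFP, 1000 cells/well; 2 h settle, 37 C; cpd via pin tool; TGF-b 500 pg/mL final; 18 h, 37 C; GFP imaging ex488/em500-530; %Activity normalised to -TGF-b and +DMSO controls; CRC fit, curve class.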
TDP1 cell CPT – DT40-hTDP1 cell growth loss with CPT | 12% of 420,000 active | AID 686979 | chicken DT40 Tdp1-/-;hTDP1 cells + 20 nM CPT, ATP luminescence, 48 h | Potency, µM (titrated, usually from 46.2 µM), for inactives: top-dose activity change, negative = growth inhibition, most hits filed as inhibitors; note: potency is the fitted concentration of half-maximal effect; % is set by controls: 0 for no effect and ±100 for the full control effect; nearly all actives have a fitted effect of over 55% in size
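Chicken DT40 Tdp1-/- cells stably complemented with human TDP1 were seeded at 400 cells/well in medium containing 20 nM camptothecin, exposed to pin-transferred compounds, and grown at 37 °C for at least 48 hr. Viability was read as ATP luminescence.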
HepG2 tox – kills HepG2 cells in TGF-b inhibitor counter-screen; HepG2 CAGA-GFP viability, ATP luminescence, 18 h; Potency, µM (doses to about 46.1 µM), without a hit: at the highest dose activity change, negative = cytotoxicity, usual class: cytotoxic; 0.76% of 410,000 active; note: potency is the fitted concentration of half-maximal effect
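CellTiter-Glo luminescence gave cytotoxicity after 18 hours at 37 degrees C. The cells were HepG2 CAGA-GFP in 1% FBS DMEM, stimulated with 500 pg/mL TGF-beta after compound addition. %Activity was normalised to no-cell wells (complete cell-killing) and DMSO (no toxicity), and curves were fitted and classified.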
TDP1 inh – inhibitors of human tyrosyl-DNA phosphodiesterase TDP1 | Q9NUW8 | recombinant TDP1, AlphaScreen DNA substrate cleavage | Potency, µM (doses to about 130 µM), inactives show top-dose activity change, negative = inhibition, hits mostly inhibitors | 0.28% of 350,000 active | AID 485290; note: potency is the fitted concentration of half-maximal effect; % is set by controls: 0 for no effect and ±100 for the full control effect; nearly all actives have a fitted effect of over 40% in size
Target sequence (Q9NUW8 whole entry, looked up): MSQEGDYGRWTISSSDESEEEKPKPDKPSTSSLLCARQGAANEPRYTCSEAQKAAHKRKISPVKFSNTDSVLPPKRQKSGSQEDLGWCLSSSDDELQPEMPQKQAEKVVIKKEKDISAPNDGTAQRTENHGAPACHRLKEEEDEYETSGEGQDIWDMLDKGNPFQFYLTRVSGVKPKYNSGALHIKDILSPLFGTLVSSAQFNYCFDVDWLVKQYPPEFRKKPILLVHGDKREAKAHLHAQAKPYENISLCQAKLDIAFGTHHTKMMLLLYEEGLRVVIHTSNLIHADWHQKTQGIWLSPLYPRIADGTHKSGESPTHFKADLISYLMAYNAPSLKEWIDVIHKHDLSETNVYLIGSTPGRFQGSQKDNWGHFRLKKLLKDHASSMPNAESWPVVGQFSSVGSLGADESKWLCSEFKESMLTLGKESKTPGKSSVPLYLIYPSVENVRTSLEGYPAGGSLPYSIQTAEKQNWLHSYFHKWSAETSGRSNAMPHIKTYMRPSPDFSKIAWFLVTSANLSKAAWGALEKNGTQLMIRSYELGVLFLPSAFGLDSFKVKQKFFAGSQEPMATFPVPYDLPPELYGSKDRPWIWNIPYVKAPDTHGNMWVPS
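Signal: AlphaScreen proximity between streptavidin donor and anti-FITC acceptor beads on intact substrate. Reaction: Tdp1 1 nM, substrate 15 nM final, 5 min RT after 15 min compound preincubation.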
IL-1B inflam inh – inhibitors of inflammasome signaling (IL-1 beta secretion); THP-1 LPS/ATP IL-1B secretion, AlphaLISA, 16 h; hits give low values; activity change, % at 57.5 µM; 4.7% of 360,000 active; AID 743279; in the data active = activity change below about -50%; inconclusive = mostly about -30% to -49%; note: % is set by controls: 0 for no effect and ±100 for the full control effect
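Secreted IL-1B measured by AlphaLISA bead assay after 16 h compound exposure of THP-1 cells; compounds (final up to 57.5 uM) added 1 h before LPS (250 ng/mL) and ATP (1.25 mM) stimulation; lower signal means less secretion.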
TDP1 cell noCPT – qHTS for Inhibitors of human tyrosyl-DNA phosphodiesterase 1 (TDP1): qHTS in cells in absence of CPT. DT40 Tdp1-/- hTDP1 cells, no CPT, ATP luminescence, 48 h. Potency, µM (titrated, usually from 46.2 µM), inactives show top-dose activity change, negative = growth inhibition, actives largely listed as inhibitors. 15% of 420,000 active. AID 686978, 2013; note: potency is the fitted concentration of half-maximal effect; % is set by controls: 0 for no effect and ±100 for the full control effect; nearly all actives have a fitted effect of over 55% in size
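Readout: luminescence from CellTiter-Glo after 30 min in the dark at RT. Cells: DT40 Tdp1-/- with stable hTDP1, 400/well. Exposure: compounds alone, ≥48 hr, 37 °C.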
The depositor's hits bear a star; ? = inconclusive; / = no result shown. Most compounds without a hit are left out; they make up all but 18% or so of the library. Unless noted, calls come from the whole dose curve; as a rule, active = well fitted curve in the direction sought with a large enough effect; inconclusive = small, poorly fitted or top-dose-only effect, or another doubt; inactive = no such curve, though single readings can be large; an effect the other way counts as inactive or inconclusive.

SMILES	TGFb SMAD3 inh	TDP1 cell CPT	HepG2 tox	TDP1 inh	IL-1B inflam inh	TDP1 cell noCPT
COc1ccc(-c2n[nH]c(=S)n2/N=C/C=C\c2ccccc2OC)cc1	0%	23µM*	19%	-1%	32	10µM*
Cc1oc2cc(O)ccc2c(=O)c1Oc1ccccc1	10%	6.5µM*	-2%	4%	32	5.8µM*
c1ccc(CNc2ncnc3c2oc2ccccc23)nc1	?	-12%	-6%	5%	38	-15%
C[C@H](O)[C@@H]1CN2CCc3c([nH]c4ccccc34)[C@@H]2C[C@@H]1N(C)C(=O)Nc1cc(Cl)cc(Cl)c1	?	?	-19%	/	-21	?
Cc1cccc(NC(=O)NCCc2ccc(Cl)cc2)c1	7%	3%	-31%	3%	-18	-29%
Cc1cccc(N2CCN(C(=O)Cn3cnc4sc(C)c(S(=O)(=O)N5CCN(c6ncccn6)CC5)c4c3=O)CC2C)c1 (configuration not stated)	0%	16µM*	-37%	4%	/	15µM*
O=c1c2ccccc2nc(COc2ccccc2)n1/N=C/c1ccco1	?	?	-51%	-3%	?	15µM*
Cn1cnnc1SCC(=O)NN1C(=O)NC(C)(c2ccccc2)C1=O (configuration not stated)	-1%	1%	-3%	0%	-7	1%
COc1ccc(S(=O)(=O)N2CCCC(C(=O)N3CCCC3)C2)cc1OC (configuration not stated)	2%	-10%	-2%	0%	4	-19%
CC(NC(=O)c1ccco1)C(=O)N1CCCCC1 (configuration not stated)	5%	4%	14%	3%	-8	8%
O=C(Nc1ccc(-c2cn3ccsc3n2)cc1)C1CC1	3%	?	-49%	9%	4	?
O=c1[nH]c(SCCOc2cccc3ccccc23)nc2ccccc12	14%	?	-5%	-3%	20	7.3µM*
COc1ccc(Cl)cc1NC(=O)CN(C)C(=O)c1cc(-c2ccncc2)nc2ccccc12	14%	23µM*	-6%	6%	-25	15µM*
COc1cccc(CNCC(O)(c2ccc(Cl)cc2)c2ccc(Cl)cc2)c1	?	23µM*	-61%	0%	-57*	23µM*
O=C(NC1CCCCC1)C(c1ccccc1)n1c(=O)c(-c2cc3ccccc3[nH]2)nc2ccccc21 (configuration not stated)	/	?	/	/	-69*	?
COc1ccc(S(=O)(=O)N2CCCCC2)cc1NC(=O)Cn1cnc2ccccc2c1=O	2%	-7%	0%	0%	-7	7%
Cc1nc2ccc(NS(=O)(=O)c3ccc(C)c(C)c3)cc2s1	?	15µM*	-19%	4%	1	10µM*
O=C(CCl)Nc1ncc(S(=O)(=O)c2ccc([N+](=O)[O-])cc2)s1	0%	29µM*	-9%	4%	?	16µM*
CCC(=O)Nc1cc2c(cc1Cl)-c1ccccc1C2	17%	?	13µM*	/	2	?
O=C(/C=C/c1ccccn1)c1ccc(Br)cc1O	1%	21µM*	3%	3%	-22	18µM*
Cc1cccc(N2CCN(C(=O)c3ccc(NC(=O)c4nsc5ccccc45)cc3)CC2C)c1 (configuration not stated)	-21%	9.2µM*	-46%	0%	/	6.5µM*
CC(C)Cn1c(SCC(=O)N2CCOCC2)nc2ccccc2c1=O	1%	-4%	-16%	2%	?	14%
Cc1onc(-c2ccccc2)c1C(=O)Nc1nncs1	-7%	1%	-24%	6%	-1	-7%
Cc1c(O)nc2ccccn2c1=O	6%	-27%	-33%	7%	-65*	-9%
CC1=C(C(=O)Nc2cccc(C(F)(F)F)c2)C2(CCCCCC2)OC1=O	-20%	16µM*	-35%	7%	/	?
SMILES	TGFb SMAD3 inh	TDP1 cell CPT	HepG2 tox	TDP1 inh	IL-1B inflam inh	TDP1 cell noCPT
CNS(=O)(=O)c1cn(CC(=O)N2CCN(c3ccccc3OC)CC2)cc1S(=O)(=O)NC	0%	-5%	-17%	0%	/	-11%
O=C(CN1C2=NCCN2c2ccccc21)c1ccc(Br)cc1	?	?	-21%	-2%	-25	?
C=CCN1C(=O)C(Cc2ccc(F)cc2)S/C1=N/N=C/c1cccs1 (configuration not stated)	6%	-35%	3%	-4%	-14	29µM*
CC1CCN(S(=O)(=O)c2csc(C(N)=O)c2)CC1	25%	?	5%	5%	/	-5%
CCOC(=O)c1c(N)n(C2CC(C)(C)NC(C)(C)C2)c2nc3ccccc3nc12	-1%	?	6%	-6%	-65*	-27%
CCOc1ccc(CCNC(=O)c2cc3c(-c4ccccc4F)nn(C)c3s2)cc1	2%	-5%	-6%	6%	/	?
CC1CCCC(NC(=O)C2CC(=O)N(Cc3ccccc3)C2)C1C (configuration not stated)	0%	-4%	3%	1%	26	25%
C/C(=N\NC(=O)COc1ccc(C(C)(C)C)cc1)c1ccc2c(c1)OCCO2	?	16µM*	0%	0%	12	26µM*
Cc1cccc(NS(=O)(=O)c2ccc3c(c2)CCCN3C(=O)C2CCC2)c1C	?	21µM*	-6%	7%	/	?
O=C(O)c1cn(CCOc2ccccc2Cl)c2ccccc12	1%	30%	-10%	5%	11	0%

Screens from PubChem.
